Inhibition data for 55 compounds are collected here from PubChem BioAssay AID434989 (The Scripps Research Institute Molecular Screening Center, 2010).

Hit rate of the full screen: of about 330,000 compounds, about 1,400 (0.42%) were called active. This excerpt belongs to a sample that is enriched for actives. Unmarked numbers belong to inactive results.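 How the source made its calls: active means inhibition above its plate's threshold, mean inhibition of all tested compounds on the plate plus 3 SD (cut at about 37% in these data); inactive means the rest.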

The test deals with Orexin/Hypocretin receptor type 1 (Homo sapiens) (UniProt O43613). Kind of test: OX1R (HCRTR1) antagonists, primary screen, fluorescence, CHO/OX1R cells, Fluo-8 calcium, orexin A (AID 434989).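 Further: 0% = orexin A challenge wells and 100% = SB-334867-A antagonist wells.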 The following applies: Fluo-8 calcium fluorescence, at 5 µM, hits give high values.
Sequence of Orexin/Hypocretin receptor type 1 (Homo sapiens) (O43613 whole entry, looked up): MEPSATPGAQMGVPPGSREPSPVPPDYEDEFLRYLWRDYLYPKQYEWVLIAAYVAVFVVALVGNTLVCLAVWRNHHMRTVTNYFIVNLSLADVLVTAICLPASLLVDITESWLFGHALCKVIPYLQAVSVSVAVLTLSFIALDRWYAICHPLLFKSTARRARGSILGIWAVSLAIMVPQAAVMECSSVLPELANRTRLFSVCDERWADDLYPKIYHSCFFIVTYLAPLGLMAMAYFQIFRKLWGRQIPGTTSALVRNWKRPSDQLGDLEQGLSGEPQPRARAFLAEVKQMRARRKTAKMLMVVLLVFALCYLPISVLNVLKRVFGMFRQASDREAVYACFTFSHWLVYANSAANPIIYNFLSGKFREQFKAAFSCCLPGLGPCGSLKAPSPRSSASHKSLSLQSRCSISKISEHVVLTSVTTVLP
Turning to `CCOC(=O)CC1C(=O)NCCN1c1nc2c(C)cccn2c(=O)c1/C=C1\SC(=S)N(C(C)CC)C1=O` (stereo not given), the inhibition is 78.6% (active). For the compound `Cc1cccc(OCC(=O)OCC(=O)Nc2ccc(Cl)cn2)c1`, the inhibition is -10.8%. Under `CCCCNc1c(-c2ccc(OC)c(Sc3ccc(OC)cc3)c2)nc2ccc(Cl)cn12` stands -30.4%. Turning to `COC(=O)c1sc(-c2ccc(C(C)(C)C)cc2)cc1NC(=O)/C=C/C(=O)O`, the inhibition is 55.5% (active). Under `Cc1noc(C)c1NC(=O)Nc1cccc2c1O[C@H](CN(C)S(=O)(=O)c1c(C)noc1C)[C@@H](C)CN([C@H](C)CO)C2=O` stands -19.7%. Regarding `COC(=O)c1cccc(NC(=O)c2cccc(N3C(=O)CCC3=O)c2)c1`, the inhibition was 13.2%. With `COc1ccc(NS(=O)(=O)c2ccc(NC(=S)NC(=O)CC(C)C)cc2)cc1`, the inhibition was 50.3% (active).

For the compound `CC(=O)c1c(C)[nH]c(C(=O)COC(=O)c2cccc(S(=O)(=O)N(C)c3ccccc3)c2)c1C`, the inhibition was 63.5% (active). For `COc1ccc(Nc2ccc([N+](=O)[O-])cn2)cn1`, the inhibition was -22.9%. On to `Cc1cc(N2C(=O)C(O)=C(C(=O)c3ccc(C)o3)C2c2ccc(OCc3ccccc3)cc2)no1` (stereo not given), for which the inhibition is -19.8%. Under `O=C(CNC(=O)c1cccnc1)N/N=C/c1cccnc1` stands 1.04%; under `C#CCOCCOCCOCCNc1nc(N2CCN(C(=O)[C@H](CCC(=O)O)n3cc(CN)nn3)CC2)nc(N2CCN(C(=O)[C@H](CCC(=O)O)n3cc(CN)nn3)CC2)n1`, -6.85%; under `Fc1ccc2cnc(-c3ccccc3)cc2c1`, -19.1%. As for `Cn1c(N)c(C(=O)COC(=O)c2ccc3ccccc3c2)c(=O)n(C)c1=O`, the inhibition is 51.1% (active). Under `O=C(COC(=O)COc1cccc(F)c1)NCC1CCCCC1` stands -16.8%.

As for `C=CC[C@H](CC(=O)NCCO)C(=O)N[C@@H](COC(=O)[C@@H](CC=C)Cc1ccc(F)cc1)Cc1c[nH]c2ccccc12`, the inhibition was -17.6%. Under `Fc1ccccc1-c1cc2cc3c(cc2cn1)OCO3` stands 38.1%; under `CCN([C@H](CO)C(C)C)S(=O)(=O)c1ccccc1Br`, 1.51%.

On to `O=c1c2ccccc2nc2n1C(CSCc1cccc(C(F)(F)F)c1)CS2` (stereo not given), for which the inhibition is 45.5% (active).

`CC(=O)N1c2ccc(S(=O)(=O)N3CCCC(C(=O)Nc4cccc(Cl)c4)C3)cc2CC1C` (stereo not given): the inhibition is 0.09%.

As for `CC(C)(C)OC(=O)C[C@@H]1C/C=C\C[C@@H](CC(=O)NCCO)C(=O)N[C@H](Cc2c[nH]c3ccccc23)COC1=O`, the inhibition was -10.6%. Under `COc1ccc(-c2nc3cc(C)ccn3c2NC2CCCCC2)cc1SC1CCCCC1` stands 25.4%. As to `C[C@H](CO)N1C[C@H](C)[C@@H](CN(C)S(=O)(=O)c2ccc(F)cc2)Oc2c(NC(=O)Nc3ccccc3)cccc2C1=O`, the inhibition is -5.33%. As to `CCN(CC(=O)Nc1ccccc1OC)C(=O)Cn1cnc2ccccc2c1=O`, the inhibition is -15.9%. For `O=C(Cc1ccc(Cl)cc1)NC(=S)Nc1ccccc1O`, the inhibition was 61.6% (active). As for `CCN1C[C@@H]2[C@@H]3C(=O)N(Cc4ccccc4)C(=O)[C@@H]3[C@](Cc3ccccc3)(C(=O)OC)N2C1=NC1CCCCC1`, the inhibition is -11.5%. Under `Cc1ccc(S(=O)(=O)N2[C@@H](c3cccc(Cl)c3)C(C(=O)O)=CC[C@H]2c2ccc(Cl)c(Cl)c2)cc1` stands 42%.

Regarding `COc1cccc(NC(=O)NCc2ccc(F)cc2)c1`, the inhibition is -1.97%. For `COC(=O)[C@@]1(C)[C@H]2C(=O)N(Cc3ccccc3)C(=O)[C@H]2[C@H]2CN=C(SCC3CC3)N21`, the inhibition is -26.2%. Take `Cc1ccc(S(=O)(=O)N2C[C@@H]3CCCC[C@@H]3[C@@H](C)[C@H]2c2cn(Cc3ccccc3)c3ccc(F)cc23)cc1`: the inhibition was 6.16%. With `O=C1CCC/C=C/C[C@@H](CC(=O)N(CCO)Cc2ccccc2)C(=O)NC[C@H](c2ccccc2)O1`, the inhibition is -18%. Take `O=C(NC(Cc1c[nH]c2ccccc12)C(=O)N/N=C/c1ccc(Br)cc1)c1cccs1` (stereo not given): the inhibition is 52.5% (active). Regarding `O=C(CN1C(=O)NC2(CCCC2)C1=O)Nc1cc(C(F)(F)F)ccc1N1CCOCC1`, the inhibition is -28.3%. For `Cc1cc2nc3c(=O)n(Cc4ccccc4)c(=O)[nH]c3nc2cc1N`, the inhibition is 54.6% (active).

`Cc1cc(N2CCCC2=O)cc(C)c1S(N)(=O)=O`: the inhibition was 44.7% (active).

In the case of `COc1ccc(C)cc1S(=O)(=O)N1CCN(S(=O)(=O)c2cc(C(=O)O)ccc2C)CC1`, the inhibition is -8.92%. In the case of `CCOc1ccc(CCNC(=O)C(CC)n2nc(C)n3c(cc4sccc43)c2=O)cc1OCC` (stereo not given), the inhibition is 64.5% (active). With `CCOC(=O)COn1c(=O)c(-c2ccc(OCC)cc2)[n+]([O-])c2ccccc21`, the inhibition was -31.8%. For `O=C(NC(=S)Nc1ccc(Br)cc1F)C1CCCCC1`, the inhibition was 0.61%. Under `c1ccc(-c2cc3c(NCC4COc5ccccc5O4)ncnc3s2)cc1` (stereo not given) stands -20%.

`COc1cc(/C=C/C(=O)Nc2ccc(OC)c(S(=O)(=O)N3CCOCC3)c2)ccc1OCC#N`: the inhibition was 9.74%. On to `COc1ccc2[nH]c3c(c2c1)CCN1C(=O)C(CC(=O)NCCCN(C)C)C[C@H](C(=O)N2CCOCC2)[C@@]31CCC1CCCC1` (stereo not given in full), for which the inhibition is -21.8%. For the compound `C/C(N)=C(/C#N)C(=O)COC(=O)c1cc(-c2cccc(Br)c2)nc2ccccc12`, the inhibition was 15.2%. For `Cc1cc(-c2ccc(C)c(S(=O)(=O)NCCCN(Cc3ccccc3)C(C)C)c2)on1`, the inhibition is -45.5%. Regarding `C/C(N)=C(/C#N)C(=O)COC(=O)c1cc(-c2ccccc2)nc2ccc(Br)cc12`, the inhibition was 5.4%. For `CC1CCN(c2oc(-c3ccccc3F)nc2C#N)CC1`, the inhibition was -6.67%. In the case of `Cc1cc(C)cc(NC(=O)C2CCCN2S(=O)(=O)c2cccc3cccnc23)c1` (stereo not given), the inhibition was 104% (active).

As for `Cc1c(C(=O)Nc2cccc(S(=O)(=O)N3CCOCC3)c2)oc2ccccc12`, the inhibition is -3.24%. For `COc1ccccc1N(CCOc1ccccc1)S(=O)(=O)c1ccccc1`, the inhibition was -0.89%. Under `COc1cc(SC#N)ccc1N=Cc1c(C)[nH]n(-c2ccc(C)cc2)c1=O` stands 67.5% (active); under `COc1ccccc1/C=N/Nc1nc(C)c(C(C)=O)s1`, -4.69%. `COCCNC(=S)N/N=C/c1c(C)[nH]c2ccccc12`: the inhibition is -0.83%. Regarding `CCCSc1ccc([C@H]2N[C@@](Cc3ccccc3)(C(=O)OC)[C@H]3C(=O)N(C)C(=O)[C@@H]23)cc1`, the inhibition was -27.9%. Consider `C=CCOc1cccc(C2C(C(=O)c3ccc(C)o3)=C(O)C(=O)N2CCCn2ccnc2)c1` (stereo not given), for which the inhibition was -1.44%. Under `COc1ccc(CNC(=O)C[C@H]2C[C@H](C(=O)N3CCOCC3)[C@@]3(C)c4[nH]c5cc(CCC(=O)N(C)C)ccc5c4CCN3C2=O)cc1OC` stands -8.18%.

As a reminder, the inhibition is the change of the read-out against control, counted positive when it falls.
